Measurements from PubChem BioAssay (NCI).
The panel holds about 79,000 compounds, 15% with a hit somewhere; the sample as a whole holds those more often. No stated cut-off is given here; in the data, active means growth inhibition above about 70%; inactive means the rest.

Legend:
[1] = NCI Yeast Anticancer Drug Screen. Data for the rad52 strain (AID 147);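 further: 0% = growth of vehicle-treated control cultures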; conditions: S. cerevisiae rad52 mutant growth inhibition, active compounds read high
Outline: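 Measured: yeast growth inhibition. System: strain with a defined DNA damage repair alteration. Reference: vehicle-treated control cultures.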

[2] = NCI Yeast Anticancer Drug Screen. Data for the wt1 strain (AID 149);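 further: 0% = growth of vehicle-treated wt1 cultures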; conditions: S. cerevisiae wt1 strain (SPY 50644) growth inhibition, active compounds read high
Outline: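 Each compound is tested on wt1 yeast and the loss of growth versus vehicle gives the inhibition value.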

[3] = NCI Yeast Anticancer Drug Screen. Data for the mgt1 strain (AID 153); conditions: S. cerevisiae mgt1 mutant growth inhibition, active compounds read high
Outline: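 After exposure of the mgt1 yeast mutant to compound, growth was measured and reported as inhibition compared with vehicle controls.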

[4] = NCI Yeast Anticancer Drug Screen. Data for the rad50 strain (AID 155);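 further: 0% = growth of vehicle-only cultures of the same strain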; conditions: S. cerevisiae rad50 strain growth inhibition, active compounds read high
Outline: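 Vehicle-treated cultures provide the reference for the growth inhibition reported for compound-exposed, repair-deficient yeast.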

[5] = NCI Yeast Anticancer Drug Screen. Data for the mec2-1 strain (AID 157); conditions: S. cerevisiae mec2-1 strain, active compounds read high
Outline: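 Test agents were screened against the mec2-1 yeast strain, with defined DNA repair or cell cycle alteration. Growth was scored as inhibition against vehicle-only controls.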

[6] = NCI Yeast Anticancer Drug Screen. Data for the sgs1 mgt1 strain (AID 161);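 further: 0% = growth of cultures given vehicle only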; conditions: S. cerevisiae sgs1 mgt1 strain, active compounds read high
Outline: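 Test agents were incubated with a DNA-repair-mutant yeast strain. Growth was then read and compared against vehicle-treated controls.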

[7] = NCI Yeast Anticancer Drug Screen. Data for the CLN2oe strain (AID 163);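 further: 0% = growth of vehicle-only control cultures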; conditions: S. cerevisiae CLN2oe strain, active compounds read high
Outline: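 Here, growth inhibition in a cell-cycle-altered yeast strain after compound exposure was quantified against vehicle control growth.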

[8] = NCI Yeast Anticancer Drug Screen. Data for the cln2 rad14 strain (AID 165);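 further: 0% = growth equal to vehicle treated cultures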; conditions: S. cerevisiae cln2 rad14 strain, active compounds read high
Outline: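 Growth of compound-exposed yeast (cln2 rad14 genotype) measured and expressed as inhibition relative to vehicle.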

[9] = NCI Yeast Anticancer Drug Screen. Data for the bub3 strain (AID 167); conditions: S. cerevisiae bub3 mutant strain, active compounds read high
Outline: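 Mutant yeast screening strain plus compound; vehicle-treated cultures serve as the 0% inhibition reference.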

[10] = NCI Yeast Anticancer Drug Screen. Data for the wt2 strain (AID 169); conditions: S. cerevisiae wt2 strain growth inhibition, active compounds read high
Outline: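 Genetically defined yeast strains from a DNA-repair/cell-cycle panel were used. Compound-exposed yeast growth was measured, and the inhibition was calculated relative to vehicle treatment.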

[11] = NCI Yeast Anticancer Drug Screen. Data for the mlh1 strain (AID 171);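 further: 0% = growth of vehicle-treated control cultures of the same strain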; conditions: S. cerevisiae mlh1 strain growth inhibition, active compounds read high
Outline: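 Here the genetically defined yeast mutant is grown with each compound, and the extent to which its growth falls below that of vehicle-exposed cells is reported.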

[12] = NCI Yeast Anticancer Drug Screen. Data for the sgs1 strain (AID 173);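 further: 0% = growth of vehicle-only control cultures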; conditions: S. cerevisiae sgs1 mutant, active compounds read high
Outline: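 Relative growth inhibition, referenced to vehicle, was determined in a yeast strain with a defined alteration affecting DNA damage repair or cell cycle control after compound exposure.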

[13] = NCI Yeast Anticancer Drug Screen. Data for the rad18 strain (AID 177); conditions: S. cerevisiae rad18 mutant growth inhibition, active compounds read high
Outline: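 Screen uses a yeast strain with a defined lesion in DNA damage repair; compound effect is read as loss of growth compared to untreated vehicle cultures.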

[14] = at 5.0 µM (retest, dose inferred, filed as 0.5)
[15] = at 50.0 µM (retest, dose inferred, filed as 5.0)

Measured: growth inhibition

COc1cc(C2SCC(=O)N2c2nnc(C(F)(F)F)s2)cc(OC)c1OC (stereo not given)
inactive: [1]; at 1.2 µM -1% | [1]; at 3.7 µM -3% | [1]; at 11.0 µM -2% | [1]; at 33.0 µM -3% | [1]; at 100.0 µM -5% | [2]; at 1.2 µM -84% | [2]; at 3.7 µM -3% | [2]; at 11.0 µM -3% | [2]; at 33.0 µM -1% | [2]; at 100.0 µM -3% | [3]; at 1.2 µM -1% | [3]; at 3.7 µM -2% | [3]; at 11.0 µM -5% | [3]; at 33.0 µM -1% | [3]; at 100.0 µM -4% | [4]; at 1.2 µM -1% | [4]; at 3.7 µM -2% | [4]; [14] -5% | [4]; at 11.0 µM -2% | [4]; at 33.0 µM 0% | [4]; [15] -18% | [4]; at 50.0 µM 18.1% | [4]; at 100.0 µM -5% | [5]; at 1.2 µM -4% | [5]; at 3.7 µM 2% | [5]; [14] 0% | [5]; at 11.0 µM 4% | [5]; at 33.0 µM 1% | [5]; [15] -4% | [5]; at 50.0 µM 20.9% | [5]; at 100.0 µM -1% | [6]; [14] -4% | [6]; [15] 2% | [6]; at 50.0 µM 0.1% | [7]; at 1.2 µM -7% | [7]; at 3.7 µM 1% | [7]; at 11.0 µM -2% | [7]; at 33.0 µM 0% | [7]; at 100.0 µM -8% | [8]; [14] -7% | [8]; [15] -10% | [8]; at 50.0 µM -12.5% | [9]; at 1.2 µM 6% | [9]; at 3.7 µM 12% | [9]; [14] 31% | [9]; at 11.0 µM 28% | [9]; at 33.0 µM 41% | [9]; [15] 50% | [9]; at 50.0 µM 43.1% | [9]; at 100.0 µM 48% | [10]; at 1.2 µM -2% | [10]; at 3.7 µM -4% | [10]; at 11.0 µM -2% | [10]; at 33.0 µM -4% | [10]; at 100.0 µM -4% | [11]; at 1.2 µM -3% | [11]; at 3.7 µM -2% | [11]; at 11.0 µM 0% | [11]; at 33.0 µM -1% | [11]; at 100.0 µM -2% | [12]; at 1.2 µM -3% | [12]; at 3.7 µM -2% | [12]; at 11.0 µM -3% | [12]; at 33.0 µM -1% | [12]; at 100.0 µM -1% | [13]; at 1.2 µM -2% | [13]; at 3.7 µM -2% | [13]; at 11.0 µM -1% | [13]; at 33.0 µM -2% | [13]; at 100.0 µM -2%
